About 83,000 compounds went through this panel and 20% of them were active in at least one assay; those are over-represented in the sample as a whole.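 Single-dose data. Exposure time 48 hours. Values below 10 considered active.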 Values without a mark were called inactive. Activity calls are given as the source filed them.
Experiments:
Test in all cases: NCI-60 one-dose screen, 48 h (100 = growth as untreated, 0 = no growth, -100 = all killed)
Conditions in all cases: 10 µM unless noted
[1] = tested on: DU-145 prostate
[2] = tested on: K-562 leukemia
[3] = tested on: MALME-3M melanoma
[4] = tested on: MDA-MB-231 breast
[5] = tested on: RXF 393 renal
[6] = tested on: SF-268 CNS
[7] = tested on: SF-295 CNS
[8] = tested on: SF-539 CNS
[9] = tested on: UACC-257 melanoma
[10] = tested on: M14 melanoma
[11] = tested on: HCT-15 colon
[12] = tested on: HT29 colon
[13] = tested on: SNB-75 CNS
[14] = tested on: SNB-19 CNS
[15] = tested on: U251 CNS
[16] = tested on: PC-3 prostate
[17] = tested on: SK-MEL-5 melanoma
[18] = tested on: UACC-62 melanoma
[19] = tested on: LOX IMVI melanoma
[20] = tested on: SK-MEL-28 melanoma

## CC1=C(C(=O)OCc2ccccc2)C(c2ccc3c(c2)OCO3)n2c(nc3ccccc32)N1 (stereo not given)
[1]
  growth: 53.5%
[2]
  growth: 13.8%
[3]
  growth: 39.7%
[4]
  growth: 68.6%
[5]
  growth: 53.2%
[6]
  growth: 59.6%
[7]
  growth: 20.4%
[8]
  growth: 9.94% (active)
[9]
  growth: 60.4%
[10]
  growth: 28.1%
[11]
  growth: 30.4%
[12]
  growth: 14.4%
[13]
  growth: -6.67% (active)
[14]
  growth: 41.6%
[15]
  growth: 36.3%
[16]
  growth: 41.1%
[17]
  growth: 25.5%
[18]
  growth: 46.2%
[19]
  growth: 34.6%
[20]
  growth: 61.8%

## COc1cccc(-c2cc(-c3ccc(Nc4nc(Nc5ccc(Cl)cc5)nc(Nc5ccc(Cl)cc5)n4)cc3)nc(N)c2C#N)c1
[1]
  growth: 56.3%
[2]
  growth: 41.5%
[3]
  growth: -52.9% (active)
[4]
  growth: -14.1% (active)
[5]
  growth: -48.7% (active)
[6]
  growth: 71%
[7]
  growth: 83.2%
[8]
  growth: 6.72% (active)
[9]
  growth: 16.3%
[10]
  growth: 15.6%
[11]
  growth: 22.8%
[12]
  growth: 16.8%
[13]
  growth: 65.9%
[14]
  growth: 106%
[15]
  growth: 3.83% (active)
[16]
  growth: -5.44% (active)
[17]
  growth: 13%
[18]
  growth: 76.4%
[19]
  growth: -33.6% (active)
[20]
  growth: -59.7% (active)

## COc1ccc(C(=O)/C=C/c2ccc(Cl)cc2)cc1S(N)(=O)=O
[1]
  growth: 90.8%
[2]
  growth: 3.05% (active)
[3]
  growth: 90.1%
[4]
  growth: 65.8%
[5]
  growth: 97.4%
[6]
  growth: 91.7%
[7]
  growth: 98.3%
[8]
  growth: 17.7%
[9]
  growth: 87.1%
[10]
  growth: -57.3% (active)
[11]
  growth: 26.3%
[12]
  growth: 43.6%
[13]
  growth: 82.5%
[14]
  growth: 14%
[15]
  growth: 32%
[16]
  growth: -55.6% (active)
[17]
  growth: 85.7%
[18]
  growth: 46.4%
[19]
  growth: 10.6%
[20]
  growth: 97.8%

## C=CCn1c(SCC(=O)Nc2ccc(C(=O)/C=C/c3ccc(Cl)cc3)cc2)nnc1-c1ccccc1
[1]
  growth: 93.7%
[2]
  growth: 76.3%
[3]
  growth: 98.7%
[4]
  growth: 101%
[5]
  growth: 118%
[6]
  growth: 84.7%
[7]
  growth: 94.9%
[8]
  growth: 96.6%
[9]
  growth: 111%
[10]
  growth: 94.4%
[11]
  growth: 87.7%
[12]
  growth: 89.2%
[13]
  growth: 70.8%
[14]
  growth: 92.6%
[15]
  growth: 94.3%
[16]
  growth: 75.2%
[17]
  growth: 98.7%
[18]
  growth: 85.1%
[19]
  growth: 92.3%
[20]
  growth: 90.2%

## O=C1NCCS(=O)(=O)/C1=C\C=C\c1cccc(C(F)(F)F)c1
[1]
  growth: 29.4%
[2]
  growth: 17.3%
[3]
  growth: 29.9%
[4]
  growth: 49.1%
[5]
  growth: 35.5%
[6]
  growth: 28.6%
[7]
  growth: 82.7%
[8]
  growth: 10.6%
[9]
  growth: 38.6%
[10]
  growth: 7.1% (active)
[11]
  growth: 10.2%
[12]
  growth: 16.8%
[13]
  growth: 71.2%
[14]
  growth: 49.6%
[15]
  growth: 36%
[16]
  growth: 37.5%
[17]
  growth: 34.5%
[18]
  growth: -15% (active)
[19]
  growth: -73.6% (active)
[20]
  growth: 28.7%

## CCCCCCCC/C=C\CCCCCCCCOc1ccc(CC(=O)NCC[N+]2(C)CCCC2)cc1
[1]
  growth: 78.4%
[2]
  growth: 41.6%
[3]
  growth: 66%
[4]
  growth: 59.8%
[5]
  growth: -45.3% (active)
[6]
  growth: 62.8%
[7]
  growth: 74.8%
[8]
  growth: 65.4%
[9]
  growth: 77.3%
[10]
  growth: 71.4%
[11]
  growth: 84.8%
[12]
  growth: 18.4%
[13]
  growth: 43.4%
[14]
  growth: 38%
[15]
  growth: 15.1%
[16]
  growth: 9.45% (active)
[17]
  growth: 79.5%
[18]
  growth: 50.3%
[19]
  growth: 72.8%
[20]
  growth: 95.9%

## COC(=O)[C@@H](Cc1c[nH]c2ccccc12)NC(=O)[C@H](Cc1ccccc1)NCc1ccncc1
[1]
  growth: 108%
[2]
  growth: 102%
[3]
  growth: 86.5%
[4]
  growth: 93.2%
[5]
  growth: 103%
[6]
  growth: 96.9%
[7]
  growth: 106%
[8]
  growth: 103%
[9]
  growth: 79.4%
[10]
  growth: 103%
[11]
  growth: 110%
[12]
  growth: 87.5%
[13]
  growth: 93%
[14]
  growth: 93.3%
[15]
  growth: 92.7%
[16]
  growth: 78.5%
[17]
  growth: 102%
[18]
  growth: 95.3%
[19]
  growth: 95%
[20]
  growth: 122%

## COc1ccc(CNc2ccc3nc(CCC4CCCCC4)[nH]c3c2)cc1
[1]
  growth: 83.4%
[2]
  growth: 19.6%
[3]
  growth: 59.4%
[4]
  growth: 79.7%
[5]
  growth: 74.2%
[6]
  growth: 71.4%
[7]
  growth: 91%
[8]
  growth: 76.4%
[9]
  growth: 75.3%
[10]
  growth: 75.7%
[11]
  growth: 42%
[12]
  growth: 18.4%
[13]
  growth: 69.4%
[14]
  growth: 84%
[15]
  growth: 60.9%
[16]
  growth: 59.1%
[17]
  growth: 38%
[18]
  growth: 69.9%
[19]
  growth: 81.5%
[20]
  growth: 76.4%

## Nc1nc(N)c2c(n1)NC(c1ccc3c(c1)OCO3)CC(c1cccc(Nc3ccncc3)c1)=N2 (stereo not given)
[1]
  growth: 106%
[2]
  growth: 44.3%
[3]
  growth: 100%
[4]
  growth: 94.2%
[5]
  growth: 82.2%
[6]
  growth: 68.1%
[7]
  growth: 96.5%
[8]
  growth: 101%
[9]
  growth: 67.3%
[10]
  growth: 83.5%
[11]
  growth: 98.4%
[12]
  growth: 61.3%
[13]
  growth: 66.9%
[14]
  growth: 94.5%
[15]
  growth: 80.8%
[16]
  growth: 50.8%
[17]
  growth: 90%
[18]
  growth: 87.6%
[19]
  growth: 48.5%
[20]
  growth: 108%

## COC(=O)c1c(C(=O)OC)c2ccc3c4ncccc4ccc3n2c1C(=O)c1ccc(C)cc1
[1]
  growth: 98.7%
[2]
  growth: 85.8%
[3]
  growth: 89.7%
[4]
  growth: 84.1%
[5]
  growth: 106%
[6]
  growth: 98.5%
[7]
  growth: 87.7%
[8]
  growth: 97.6%
[9]
  growth: 95.2%
[10]
  growth: 90.1%
[11]
  growth: 91.1%
[12]
  growth: 95.1%
[13]
  growth: 95.2%
[14]
  growth: 98.1%
[15]
  growth: 98.9%
[16]
  growth: 86.6%
[17]
  growth: 83.7%
[18]
  growth: 84.8%
[19]
  growth: 88%
[20]
  growth: 95.1%

## CC(C)(C)CC(C)(C)Nc1c(-c2c(O)c3ccccc3oc2=O)nc2sccn12
[1]
  growth: 113%
[2]
  growth: 101%
[3]
  growth: 94%
[4]
  growth: 93%
[5]
  growth: 103%
[6]
  growth: 105%
[7]
  growth: 98.8%
[8]
  growth: 101%
[9]
  growth: 81.4%
[10]
  growth: 97.2%
[11]
  growth: 100%
[12]
  growth: 97%
[13]
  growth: 108%
[14]
  growth: 97%
[15]
  growth: 97.7%
[16]
  growth: 92.6%
[17]
  growth: 96.9%
[18]
  growth: 90.7%
[19]
  growth: 99.7%
[20]
  growth: 102%

## O=C(Nc1ccc2[nH]ncc2c1)c1csc(Nc2ccccc2)n1
[1]
  growth: 21.4%
[2]
  growth: 20.7%
[3]
  growth: 69%
[4]
  growth: 58.5%
[5]
  growth: 12.9%
[6]
  growth: 56.6%
[7]
  growth: 22.6%
[8]
  growth: 22.5%
[9]
  growth: 77.2%
[10]
  growth: 24.5%
[11]
  growth: 16.9%
[12]
  growth: 11.8%
[13]
  growth: 36%
[14]
  growth: 30.1%
[15]
  growth: 28.7%
[16]
  growth: 38.7%
[17]
  growth: 12.3%
[18]
  growth: 26.8%
[19]
  growth: 40.8%
[20]
  growth: 64.1%

## Cc1cccc(CN(Nc2ccccc2)c2ccccc2)n1
[1]
  growth: 107%
[2]
  growth: 87.5%
[3]
  growth: 89.8%
[4]
  growth: 118%
[5]
  growth: 96.3%
[6]
  growth: 101%
[7]
  growth: 118%
[8]
  growth: 96.6%
[9]
  growth: 98.7%
[10]
  growth: 105%
[11]
  growth: 92.1%
[12]
  growth: 96.3%
[13]
  growth: 93.1%
[14]
  growth: 106%
[15]
  growth: 91.4%
[16]
  growth: 85.7%
[17]
  growth: 97.9%
[18]
  growth: 96.3%
[19]
  growth: 98.5%
[20]
  growth: 98.7%

## CC1=NN(c2cccc(Cl)c2)C(=O)/C1=C\C=C\c1ccccc1
[1]
  growth: 112%
[2]
  growth: 76.9%
[3]
  growth: 116%
[4]
  growth: 13.7%
[5]
  growth: -87.7% (active)
[6]
  growth: 75.5%
[7]
  growth: 101%
[8]
  growth: 21.6%
[9]
  growth: 63.3%
[10]
  growth: 14.4%
[11]
  growth: 5% (active)
[12]
  growth: -29.5% (active)
[13]
  growth: 50.9%
[14]
  growth: 37.5%
[15]
  growth: -57.4% (active)
[16]
  growth: 45.5%
[17]
  growth: 5.05% (active)
[18]
  growth: 28.2%
[19]
  growth: -87.9% (active)
[20]
  growth: -69.7% (active)

— PubChem BioAssay (NCI)
